Results published in PubChem BioAssay (Tox21).
Inconclusive results are not listed. A number with no mark means an inactive call. The source made the active and inactive calls. Calls follow the shape of the full dose curve.

biological target: Beta-2 adrenergic receptor (Homo sapiens) (UniProt P07550); test: Adrenergic beta2 receptor (ADRB2) small molecule antagonists, cell-based qHTS assay (AID 1963592); conditions: CHO-ADRB2 cells, isoproterenol-stimulated cAMP HTRF ratio, 0.5 h; series mostly up to 92.4 µM; activity change, negative = inhibition: at the top concentration; also: nearly all actives have a fitted effect of over 50% in size
Source text: U.S. Tox21 Program National Center for Advancing Translational Sciences [NCATS] Division of Preclinical Innovation [DPI] U.S. Environmental Protection Agency [EPA] National Institutes of Environmental Health Sciences [NIEHS] National Toxicology Program [NTP] U.S. Food and Drug Administration [FDA] Tox21 Assay Overview: Beta adrenergic receptors (Beta-ARs) belong to the G-protein coupled receptor (GPCR) superfamily, includes three subtypes - beta1, beta2, and beta3. Beta1-AR is the predominant receptor subtype expressed in the heart, and beta2-AR is expressed in the kidney, lung, blood vessel and in the heart, and beta3 is found in the adipocytes. Beta1 and 2 ARs couple to Gs protein and elevate cyclic adenosine mono phosphate (cAMP), which activates protein kinase A and leads to the downstream signaling responsible for the physiological actions. Beta-AR agonists or antagonists are the most prescribed therapeutic agents for heart failure and asthma, and these were one of the first target receptors for the rational drug design. Tox21 10K compound library was screened using the cAMP-Gs dynamic assay (Cisbio Bioassays, Shelton, CT) to identify agonists/antagonists of the Gs-coupled human adrenergic, beta2 receptor (ADRB2) in the CHO-ADRB2 cell line (Codex BioSolutions, Inc. Gaithersburg, MD), which stably over-expresses ADRB2. The principle of cAMP-Gs dynamic assay is based on HTRF technology, which facilitates the fluorescence resonance energy transfer (FRET) between donor Europium cryptate and acceptor d2-labeled cAMP. The cAMP generated within cells competes with the red acceptor, d2-labled cAMP, for binding to the monoclonal anti-cAMP-cryptate (Europium donor). An increase in intracellular cAMP leads to the disruption of FRET signal, and the signal is inversely proportional to the cAMP concentration. Propranolol HCl (Sigma-Aldrich, St. Louis, MO) was used as a positive control in the screening.
Tox21 Assay Protocol Summary: CHO-ADRB2 cells were dispensed at 1,000/well in 4uL assay medium into white/solid 1536-well plates (Greiner Bio-One North America Inc., Monroe, NC) using a Multidrop Combi dispenser (ThermoFisher Scientific, Waltham, MA). The assay plates were incubated at 37C and 5% CO2 for an overnight (18-20hr). Then positive control and test compounds dissolved in DMSO were transferred to the assay plates at 23nL using a Pintool station (Wako, San Diego, CA). Following the compound and positive control transfer, 1uL agonist-stimulation mix containing 1nM Isoproterenol HCl, 100uM IBMX and 25uM Ro-20-1724 was added to each well of the assay plates using BioRAPTR Flying Reagent Dispenser (FRD, Beckman Coulter, Brea, CA). The assay plates were incubated at room temperature for 0.5hr. Then 2.5ul each d2-labled cAMP and anti-cAMP-cryptate solutions were added separately to each well of the assay plates using an FRD and the assay plates were incubated at room temperature for 1hr. The fluorescence signal was measured at two different wavelengths (665nm and 615nm) using an Envision plate reader (Perkin Elmer, Shelton, CT). Data were expressed as the ratio of 665 nm/615 nm.
% is scaled to controls: 0 for no effect and ±100 for the full control effect.

Sequence of Beta-2 adrenergic receptor (Homo sapiens) (P07550 whole entry, looked up): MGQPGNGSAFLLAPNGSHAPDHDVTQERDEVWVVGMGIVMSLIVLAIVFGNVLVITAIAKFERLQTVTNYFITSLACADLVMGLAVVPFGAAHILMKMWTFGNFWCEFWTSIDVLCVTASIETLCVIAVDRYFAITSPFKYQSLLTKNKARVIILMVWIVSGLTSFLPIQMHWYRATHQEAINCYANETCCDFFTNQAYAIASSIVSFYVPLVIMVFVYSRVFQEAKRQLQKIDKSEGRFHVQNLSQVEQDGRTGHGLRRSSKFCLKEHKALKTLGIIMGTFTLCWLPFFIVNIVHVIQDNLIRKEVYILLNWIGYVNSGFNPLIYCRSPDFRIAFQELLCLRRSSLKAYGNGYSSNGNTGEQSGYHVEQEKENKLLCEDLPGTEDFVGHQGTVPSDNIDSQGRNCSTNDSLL

SMILES | Potency | activity change, negative = inhibition
Cn1cnc([N+](=O)[O-])c1Sc1ncnc2nc[nH]c12 | inactive | –
CCCCCCCN | – | -15.8%
CC(=O)OCC1=C(C(=O)O)N2C(=O)[C@@H](NC(=O)Cc3cccs3)[C@H]2SC1 | – | 3.56% [at 42.5 µM]
NCCCN1CCN(CCCN)CC1 | – | 3.19%
CC/C(=C(/CC)c1ccc(O)cc1)c1ccc(O)cc1 | inactive | –
C[N+](C)(CCOc1ccccc1)Cc1cccs1 | – | -0.982% [at 42.5 µM]
O=S(=O)(O)CO | – | 7.66%
C=CC(=O)NCOCC(C)C | – | 6.06%
CC(C=O)c1ccccc1 (stereo not given) | – | -14.7%
NC(=O)c1ccc(N)cc1 | – | 0.224%
CC(C)(C)c1ccc(CCC=O)cc1 | – | -0.665%
C=COCCOCCOCCOC=C | – | -1.99%
Cc1ccc(C(=O)Nc2ccc(S(=O)(=O)O)c3cc(S(=O)(=O)O)cc(S(=O)(=O)O)c23)cc1NC(=O)c1cccc(NC(=O)Nc2cccc(C(=O)Nc3cc(C(=O)Nc4ccc(S(=O)(=O)O)c5cc(S(=O)(=O)O)cc(S(=O)(=O)O)c45)ccc3C)c2)c1 | – | -6.69% [at 42.5 µM]
O=C(Nc1ccc([N+](=O)[O-])cc1)Nc1ccc([N+](=O)[O-])cc1 (tested in a mixture with another compound) | – | 1.14% [at 42.5 µM]
C=CC(C)(CCC=C(C)C)OC(=O)CC (stereo not given) | – | 1.25%
CCNc1cc(O)ccc1C | – | -0.171%
CCCCCCCCSCCO | – | 1.14%
CCOC(=O)c1ccc(C)cc1 | – | -2.04%
NC(=O)c1ccc([N+](=O)[O-])cc1 | – | 5.99%
O=C1OC(=O)c2ccccc21 | – | -15.4%

SMILES | Potency | activity change, negative = inhibition
CC(C)CCCC(C)CCCC(C)CCCCC(C)CCCC(C)CCCC(C)C (stereo not given) | – | 4.99% [at 42.5 µM]
CC(=C(CCOC(=O)C(C)C)SSC(CCOC(=O)C(C)C)=C(C)N(C=O)Cc1cnc(C)nc1N)N(C=O)Cc1cnc(C)nc1N | – | 15.7% [at 42.5 µM]
OCCCCl | – | 10.7%
O=[N+]([O-])c1ccc(CCO)cc1 | – | 0.515%
CC1CCC(C(C)(C)S)C(=O)C1 (stereo not given) | – | 5.95%
CC1CNCC(C)O1 (stereo not given) | – | -0.971%
CCC(=O)OCc1ccc(OC)cc1 | – | -0.642%
C[C@H]1C[C@@H](O)CC(C)(C)C1 | – | 0.467%
O=C(O)c1cc(N=Nc2ccc(S(=O)(=O)Nc3ccccn3)cc2)ccc1O | – | -10% [at 42.5 µM]
Cc1ccc(C2OC[C@@H]3OC(c4ccc(C)cc4)O[C@H]([C@H](O)CO)[C@@H]3O2)cc1 (stereo not given in full) | – | 0.145%
CCC(C(=O)OCCOCCN(CC)CC)c1ccccc1 (stereo not given) | – | -6.07% [at 42.5 µM]
OC1CCCC1 | – | 0.312%
CC1(C)Oc2ccc(C#N)cc2[C@@H](N2CCCC2=O)[C@@H]1O | – | 1.52% [at 42.5 µM]
CN1CCCC1 | – | -5.98%
CCCCC(CC)C(=O)OCCOCCOCCOC(=O)C(CC)CCCC (stereo not given) | inactive | –
CCCCc1ccc(Cl)cc1 | – | 2.49%
COS(=O)(=O)O | – | -1.27%
CC(C)c1ccc(S(=O)(=O)O)cc1 | inactive | –
c1ccc(CCc2ccccc2)cc1 | – | -7.72%
CC(=O)Nc1c(I)cc(I)c(C(=O)O)c1I | – | -12.8% [at 42.5 µM]
